From PubChem BioAssay AID1159580 (chemical genetic matrix, 2015)
Several values for one entry are separate records, joined by “and”; a condition that tells them apart may be missing. Equal values may be shown once. Among all 5,500 compounds or so, about 2,000 (36%) were called active. Inconclusive results (about 18%) are left out. Cut-off read from the data, not from the text of the source: active = normalized growth mostly below about 0.91 (no sharp cut-off); inconclusive = no clear call, values can overlap the other calls; inactive = mostly above about 0.92. The list shows a part of the results.

Assay: chemical genetic growth profiling, strain panel (AID 1159580);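 note: tested at 20 µM; growth read once vehicle control cultures reached saturation at 30 °C; 1 = growth at the plate median or of vehicle wells; lower values mean less growth of the strain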
Conditions: S. cerevisiae deletion strains, growth OD

Measured: normalized growth

NC(Cc1c[nH]c2ccccc12)C(=O)O (configuration not stated)
inactive: locus YAL013W, strain DEP1, stronger effect = lower value 1 | locus YAL021C, strain ccr4, stronger effect = lower value 1 | locus YAL026C, strain drs2, stronger effect = lower value 1.01 | locus YAL030W, strain snc1, stronger effect = lower value 1.02 | locus YBL061C, strain skt5, stronger effect = lower value 1.04 | locus YBR009C, strain hhf1, stronger effect = lower value 1 | locus YBR021W, strain FUR4, stronger effect = lower value 1.01 | locus YBR023C, strain chs3, stronger effect = lower value 1.02 | locus YBR171W, strain sec66, stronger effect = lower value 1.03 | locus YBR229C, strain ROT2, stronger effect = lower value 0.957 | locus YBR231C, strain swc5, stronger effect = lower value 1.02 | locus YBR279W, strain paf1, stronger effect = lower value 1.02 | locus YCL011C, strain gbp2, stronger effect = lower value 1.02 | locus YCL016C, strain dcc1, stronger effect = lower value 1.01 | locus YCL029C, strain bik1, stronger effect = lower value 0.98 | locus YCL061C, strain MRC1, stronger effect = lower value 1.01 | locus YCL069W, strain vba3, stronger effect = lower value 1.03 | locus YCR088W, strain abp1, stronger effect = lower value 1.02 | locus YDL005C, strain med2, stronger effect = lower value 1.03 | locus YDL035C, strain GPR1, stronger effect = lower value 1 | locus YDL040C, strain nat1, stronger effect = lower value 1.03 | locus YDL074C, strain BRE1, stronger effect = lower value 1.02 | locus YDL101C, strain DUN1, stronger effect = lower value 0.984 | locus YDL134C, strain PPH21, stronger effect = lower value 0.961 | locus YDL185W, strain tfp1, stronger effect = lower value 0.986 | locus YDL192W, strain arf1, stronger effect = lower value 0.984 | locus YDR001C, strain nth1, stronger effect = lower value 1.04 | locus YDR069C, strain doa4, stronger effect = lower value 1 | locus YDR101C, strain arx1, stronger effect = lower value 0.996 | locus YDR137W, strain rgp1, stronger effect = lower value 1.03 | locus YDR150W, strain NUM1, stronger effect = lower value 0.965 | locus YDR159W, strain sac3, stronger effect = lower value 1.02 | locus YDR162C, strain NBP2, stronger effect = lower value 0.998 | locus YDR195W, strain ref2 1.02 | locus YDR297W, strain sur2, stronger effect = lower value 1.02 | locus YDR318W, strain mcm21, stronger effect = lower value 0.988 | locus YDR334W, strain swr1, stronger effect = lower value 1.02 | locus YDR335W, strain msn5, stronger effect = lower value 1.03 | locus YDR388W, stronger effect = lower value 0.997 | locus YDR392W, strain spt3, stronger effect = lower value 0.939 | locus YDR502C, strain sam2, stronger effect = lower value 0.997 | locus YEL003W, strain gim4, stronger effect = lower value 1.01 | locus YEL037C, strain rad23, stronger effect = lower value 1.02 | locus YEL061C, strain CIN8 (second series), stronger effect = lower value 1.02 | locus YEL061C, strain CIN8, stronger effect = lower value 0.987 | locus YER015W, strain faa2, stronger effect = lower value 1.02 | locus YER016W, strain bim1, stronger effect = lower value 1.02 | locus YER110C, stronger effect = lower value 0.98 | locus YER111C, strain swi4, stronger effect = lower value 1.03 | locus YER155C, strain BEM2 (second series), stronger effect = lower value 0.997 | locus YER155C, strain BEM2, stronger effect = lower value 1.01 | locus YER167W, strain BCK2, stronger effect = lower value 1.01 | locus YFR010W, strain ubp6, stronger effect = lower value 1.02 | locus YGL078C, strain dbp3, stronger effect = lower value 0.982 | locus YGL086W, strain mad1, stronger effect = lower value 1.01 | locus YGL167C, strain pmr1, stronger effect = lower value 1.02 | locus YGL173C, strain kem1, stronger effect = lower value 1.03 | locus YGL227W, strain vid30, stronger effect = lower value 1.03 | locus YGL240W, strain doc1, stronger effect = lower value 1 | locus YGL248W, strain PDE1, stronger effect = lower value 0.991 | locus YGL253W, strain hxk2, stronger effect = lower value 1.01 | locus YGR078C, strain PAC10, stronger effect = lower value 0.991 | locus YGR135W, strain pre9, stronger effect = lower value 0.993 | locus YGR229C, strain SMI1, stronger effect = lower value 1 | locus YGR252W, strain gcn5, stronger effect = lower value 0.981 | locus YHR013C, strain ard1, stronger effect = lower value 1.02 | locus YHR027C, strain rpn1, stronger effect = lower value 1.02 | locus YHR030C, strain SLT2, stronger effect = lower value 0.988 and 0.966 | locus YHR079C, strain IRE1 (second series), stronger effect = lower value 0.989 | locus YHR079C, strain IRE1, stronger effect = lower value 0.983 | locus YHR094C, strain hxt1, stronger effect = lower value 0.988 | locus YHR129C, strain ARP1, stronger effect = lower value 0.993 | locus YHR142W, strain chs7, stronger effect = lower value 1.03 | locus YHR200W, strain rpn10, stronger effect = lower value 0.995 | locus YIL066C, strain RNR3, stronger effect = lower value 0.979 | locus YIL073C, strain SPO22, stronger effect = lower value 1 | locus YIL125W, strain kgd1, stronger effect = lower value 0.998 | locus YIR030C, strain dcg1, stronger effect = lower value 0.992 | locus YJL092W, strain hpr5, stronger effect = lower value 1.03 | locus YJL095W, strain BCK1 (second series), stronger effect = lower value 1.02 | locus YJL095W, strain BCK1, stronger effect = lower value 1.04 and 0.984 | locus YJL115W, strain asf1, stronger effect = lower value 1.03 | locus YJL129C, strain trk1, stronger effect = lower value 1.02 | locus YJL134W, strain LCB3, stronger effect = lower value 0.987 | locus YJL154C, strain vps35, stronger effect = lower value 1.02 | locus YJL164C, strain tpk1, stronger effect = lower value 1 | locus YJL166W, strain qcr8, stronger effect = lower value 1.01 | locus YJL168C, strain set2, stronger effect = lower value 0.99 | locus YJL187C, strain SWE1 (second series), stronger effect = lower value 0.973 | locus YJL187C, strain SWE1, stronger effect = lower value 1.03 | locus YJR043C, strain POL32, stronger effect = lower value 1.01 | locus YJR066W, strain TOR1, stronger effect = lower value 0.978
